From PubChem BioAssay (Tox21)
Several values for one entry are separate records, joined by “and”; a condition that tells them apart may be missing. Equal values may be shown once. Inconclusive results are not listed. More than one record can exist for a structure, and the calls need not agree. Activity calls are given as the source filed them. The call rests on the fitted dose curve; in most records, active means well fitted cell-killing curve with a large enough effect in the repeat runs; inconclusive means weak or mixed curves, or effect the other way; inactive means flat fitted curve, though single readings scatter.

assay: qHTS RealTime-Glo MT Cell Viability Assay in HepG2 cells - 40 hour (AID 1224870); conditions: RealTime-Glo luminescence; series mostly up to 76.8 µM; activity change, negative = cytotoxic: at the top concentration; further: nearly all actives have a fitted effect of over 50% in size
Summary of the method: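 Real-time viability: cells seeded at 600 per well together with NanoLuc and cell-permeant prosubstrate, compounds added after 5 h incubation. Luminescence tracked at 0, 8, 16, 24, 32 and 40 h of exposure.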
On the % scale 0 is the no-effect control and ±100 the full control effect; potency means the concentration at half of the fitted maximal effect.

Compound	activity change, negative = cytotoxic	Potency
Nc1ccc(O)cc1	2.84% [at 35.3 µM] (inactive)	
CCc1cc(C(C)(C)C)c(O)c(C(C)(C)C)c1		inactive
CCN(CC)C(=S)SSC(=S)N(CC)CC		100 nM (active)
Oc1ccc(Cl)cc1Cc1cc(Cl)ccc1O		49900 nM (active)
C/C=C/c1ccc(OCC)c(O)c1		inactive
O=C1OC2(c3ccc(O)cc3Oc3cc(O)ccc32)c2ccccc21		inactive
CC(C)(C)c1ccc(O)c(C(C)(C)C)c1	-23.4% (inactive)	
COc1nc(C)nc(Cl)c1NC1=NCCN1	2.19% [at 35.3 µM] (inactive)	
O=C(O)c1cn(-c2ccc(F)cc2)c2cc(N3CCNCC3)c(F)cc2c1=O		inactive
CC(N)=O	3.06% [at 200 µM] (inactive)	
CC1=C(C=O)C(C)(C)CC=C1	-1.68% (inactive)	
O=C1Nc2ccccc2C1(c1ccc(O)cc1)c1ccc(O)cc1		inactive
COc1ccc(CCN2CCC(Nc3nc4ccccc4n3Cc3ccc(F)cc3)CC2)cc1		15.8 µM (active) and 10.7 µM (active)
CC(COc1ccccc1)N(CCCl)Cc1ccccc1 (stereo not drawn)		inactive
Nc1nc2ccccc2[nH]1		inactive
CCN(CC)CCOc1ccc(/C(=C(\Cl)c2ccccc2)c2ccccc2)cc1		17.7 µM (active) and 23.9 µM (active)
Oc1c(Cl)cc(Cl)cc1Sc1cc(Cl)cc(Cl)c1O		inactive

Compound	activity change, negative = cytotoxic	Potency
C[N+]1([O-])CCOCC1	-1.51% (inactive)	
Cc1cc(C2(c3cc(C)c(O)cc3C)OS(=O)(=O)c3ccccc32)c(C)cc1O	-26.4% (inactive)	
CC(C)(O)CCC(C)(C)O	2.55% (inactive)	
CC(=O)OCCOCCOCCOC(C)=O		inactive
O=C(Cl)c1cccc(C(=O)Cl)c1		inactive
CCCOC(=O)c1cc(O)c(O)c(O)c1		inactive
CCCCCCCCCCCCc1ccccc1O		inactive and 49 µM (active)
C=C(C)C(=O)O		inactive
O=C(Nc1ccccc1SSc1ccccc1NC(=O)c1ccccc1)c1ccccc1	0.583% (inactive)	
Nc1cc(Cl)c(-c2cc(Cl)c(N)cc2Cl)cc1Cl	-14.9% (inactive)	
CCn1c2ccccc2c2cc(N)ccc21		inactive
c1cc(C(c2ccc(OCC3CO3)cc2)C(c2ccc(OCC3CO3)cc2)c2ccc(OCC3CO3)cc2)ccc1OCC1CO1 (stereo not drawn)		inactive
CCCCCCCCCCCCCC[P+](CCCC)(CCCC)CCCC		21.8 µM (active) and 11 µM (active)
CCCCC(CC)COC(=O)CC(C(=O)OCC(CC)CCCC)S(=O)(=O)O (stereo not drawn)		inactive
CC(C)CCCCCCc1ccc(O)cc1		25 µM (active) and inactive
Cc1cccc(O)c1C		inactive
